These sequences were tested on VDR:RXRa (NR concentration 270 nM, RXRa partner concentration 90 nM) (assay: PBM binding z-score (relative to random genomic background probes); higher = stronger binding; sequences stand for … in GC…GCGATTGACAGCGTAGAATGAAGG).
Experimental: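 Protein-binding microarray (Agilent 4x180K custom design, double-stranded 60-nt probes: 5' GC cap, 34-nt variable region, 24-nt constant primer region; full probe sequence given). Purified or IVT nuclear receptor:RXRα heterodimers (3:1 NR:RXRα, mostly 270:90 nM) or homodimers were incubated for 1 h in PBS with 2% milk and no ligand, then detected with Alexa488 antibodies. Fluorescence from o1-orientation probes (~5 replicates averaged) was converted to z-scores against 500 random hg19 background probes. Variable regions are seed direct-repeat (DR0–DR5) sites, all their single-nucleotide variants and half-site ablations.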

Row | Sequence | PBM binding z-score
1 | GATACAGGGTCAGCTAGAGGACAGAGTATGGAAA | 3.75
2 | CCTTACGGGTCAAGGTTTTAGCACGGGTGGTACG | 2.82
3 | TCTATTAGATGAAGGGCAACCGACGAGTCCGTTT | 1.02
4 | ACAGTCAGGTGATGAAGGTAACTCAGGCTATCAT | -0.0524
5 | TAGCCTAGGTCATGCAGGCCAGTATAGTGTCGGC | 3.25
6 | ATCGAGAGGTCGAGGTGAGTATAGAGAAAGGGAA | 2.41
7 | CGAACTAGGTCATCCAGGACAGTAAATACATTGA | 4.71
8 | TAGCTTAGGTCATGCGGGCCAGTATAGTGTCGGC | 3.13
9 | CCGACTGGGGCATAAAGTTACCATAAGCCAGCCC | -0.432
10 | CTTCCAAGGTCAAGGTCAGTGAAAGAGACTCGAA | 4.87
11 | GCGACTGGGGCATCAGCAGTTTACCATAACTTAA | -0.0228
12 | AGAACGATGGCACGCTGAGTTGATAGCAGAGTAG | -0.574
13 | TCTGCTAGGTCAGTTGATCAGCTAACGAGCTGCC | 0.135
14 | CGTCCAAGGCCAAAGGTCAGTGAAGAGATGACGG | 3.16
15 | TCATTTAGGTAAATGCTAGGTGAAAGTCCGATCT | 0.573
16 | GCGACTGGGGCATCAGCAGGTTACGATAACTTAA | 0.0769
17 | GGAACGAGGGCAAGTCGATAGCAGAGTTTGATGG | 0.364
18 | TCTTATAGATCAAAGGTTAAGAAAGCCGAAGCCT | 2.27
19 | TCGAGTAGATTACCAATGGGGCATTCAGCTTTCT | -0.414
20 | ACAGACAGGTTATGAAGGTAACTCAGGCTATCAT | 1.3

Row | Sequence | PBM binding z-score
21 | TCGAGTTGGTTAGTCGGGGCATTCAGCCAACATA | 0.43
22 | CCAGACAGGTGAGAAGGTAACTCACCCTCGATTA | 0.0837
23 | GCGACTTGGGCATCAGCAGGTTACCATAACTTAA | -0.417
24 | CCTGCTAGGTCAAGGTCAGCTAATCTACAGTATG | 3.4
25 | CCTACCGGGCCATCAGGTCATTGATATCAACGTT | 1.83
26 | ATATGTAGGTTAGCCGGGGTCATTCAGACTAGGC | 6.67
27 | TCTATTAGTTGACTAGGGCAACCGAAACAGCGGA | 0.704
28 | GCGATTGGGGCAAAGCAGGTTACCATAAGGTTGG | 0.27
29 | AGTCAAGGTTCATCTAGGTAACGTAAGATATGCT | 4.56
30 | ACAGACAGGTGACGAAGGTAACTCAGGCTATCAT | 0.352
31 | CCTACTGGGCCGAAAAGGTCATTGATGCCGATAA | 4.48
32 | TAGCCTAGGTCATGGGCCAGTATCCCACGCGAAC | 1.76
33 | ATATGTAGGTTACATCCCGGTCATTCAGGCTATG | 1.79
34 | AGAATGAGGTTACCAAAGATCAGAGAAACGCTTG | 1.36
35 | AGAATGAGGTTATTAAGATCAGGGTATTGCGGTC | 2.43
36 | CGTCCAAGGTCAGCCGGTCAGTGAAAGCGACGTG | 3.32
37 | CCTCCTGGGCCAAAAAGGTCATTGATGCCGATAA | 4.94
38 | ATATGTTGGTTATCGGGTCATTCAGTTTGCGCAT | 4.86
39 | TCATGTAGGTAAAGGTGAAAGTCGAACGATATGA | 1.11
40 | TATAGTTGGTCAAAGGTCACACACTCGAAATGCG | 5.53
